The text below walks through data of ChEMBL document CHEMBL3988442, “University of Dundee, Small-Polar-MMV Screening Library” (2021).

Structures are written as SMILES. About 1,000 (1.4%) of roughly 69,000 compounds showed an effect of 50% or more. The full list was thinned out, with strong results kept by preference.

This assay concerns Leishmania donovani. The assay can be described thus: Leishmania intramacrophage assay. It is filed as functional, organism-based. Further details: scale not given: in the data most compounds retested in dose-response had high values.

On to `COc1ccccc1CC(=O)NC(CC(=O)O)c1ccc(C)cc1` (centres undefined), for which the “Percent Effect” value (30.3 µM, […]) is recorded as -0.7929%.

Consider `COc1ccccc1Oc1ncccc1CNC(=O)CN1CCCC1=O`, for which the “Percent Effect” value (30.3 µM, […]) came out at 15.35%. The same measure, in the same setting: as for `Cc1cc(NC(=O)NCc2cccnc2OC(C)C)no1`, the figure is 23.81%. In the case of `O=C(O)C(F)(F)F.O=C(O)C(F)(F)F.c1ccc(CN2CCc3nnc(CN4CCCCC4)n3CC2)nc1`, the “Percent Effect” value (30 µM, 30.03 µM) is -31.83%. As to `CNc1cc(C)nc(N2C[C@H](NC(=O)C3CCOCC3)[C@@H](C3CC3)C2)n1`, under “30.3 µM, […]”, the “Percent Effect” value is listed as -19.84%.

In the case of `Cc1cc(N2C[C@H](C3CC3)[C@@H](N)C2)nc(N2CCCCC2)n1`, the “Percent Effect” value (30.3 µM, […]) is recorded as 55.81%. `CC(C)Oc1cc(N2C[C@H](C3CC3)[C@@H](N)C2)nc(N)n1`: under “30.3 µM, […]”, the “Percent Effect” value stood at 15.53%. Turning to `CNc1cc(C)nc(N2C[C@@H](C(=O)O)[C@H](C3CC3)C2)n1`, for the setting “30.3 µM, […]”, the “Percent Effect” value came out at 1.34%. Same read-out and setting: as for `CCc1cc(N2C[C@H](C3CC3)[C@@H](N)C2)nc(N2CCCC2)n1`, the figure is 72.46%. The same measure, in the same setting: the same measure for `CCc1cc(N2C[C@H](C3CC3)[C@@H](N)C2)nc(N2CCOCC2)n1`: 29.17%; for `Cc1cc(C)nc(N2CCC(OCCN3CCCCC3)C2)n1` (centres undefined): -14.11%. Still for that read-out and setting: the same measure for `N[C@H]1CN(Cc2cnc(N3CCCC3)nc2)C[C@@H]1C1CC1`: 17.06%; for `CNc1cc(C)nc(N2C[C@H](C3CC3)[C@@H](N)C2)n1`: 66.39%; for `Nc1cc2c(nn1)CCN(C(=O)c1ccc(-c3ccco3)[nH]c1=O)C2`: 9.211%. With `O=c1cc(C2CCNCC2)nc(CCCc2ccccc2)[nH]1`, the “Percent Effect” value (30.3 µM, […]) is 27.29%. In the case of `Cc1cc(NC(=O)CN2CCn3c(nnc3C(C)C)C2)n(C)n1`, under “30 µM”, the “Percent Effect” value was -15.63%.

`Cc1nsc(N2CCCN(C(=O)NCc3cc(C)on3)CC2)n1`: the “Percent Effect” value (30.3 µM, […]) was 8.411%. Take `CN(CCNc1ncc2c(n1)CCN2c1ccccc1)S(C)(=O)=O`: the “Percent Effect” value (30.3 µM, […]) turned out to be 14.06%. Take `Cc1cnn(CCC(=O)N2CCCC(c3cc(C(N)=O)[nH]n3)C2)c1` (centres undefined): the “Percent Effect” value (30 µM, 30.03 µM) amounted to 2.466%. `COc1ccccc1CC(=O)N1CCC(OCc2cccnc2)CC1`: under “30.3 µM, […]”, the “Percent Effect” value was found to be 5.945%. On the same count and under the same terms, the same measure for `CN1C[C@@H](N)C[C@H]1C(=O)N1CCC(Cc2ccc(F)cc2)CC1`: 8.715%.

As for `Cc1ccccc1SC1CCN(C(=O)C2CNCC(=O)N2)CC1` (centres undefined), where the note is “30.3 µM, […]”, the “Percent Effect” value is 24.39%. `Cc1ccccc1SC1CCN(C(=O)C2CNC(=O)N2)CC1` (centres undefined): the “Percent Effect” value (30.3 µM, […]) was -12.93%. With `Cc1ccccc1SC1CCN(C(=O)[C@@H]2C[C@@H](N)CN2)CC1`, for the setting “30.3 µM, […]”, the “Percent Effect” value came to 56.56%. The same measure, in the same setting: as for `Cc1ccccc1SC1CCN(C(=O)[C@H]2[C@@H]3CNC[C@@H]32)CC1`, the figure is 68.53%; as for `Cc1ccccc1SC1CCN(C(=O)CCCS(N)(=O)=O)CC1`, 28.86%; as for `Cc1nc[nH]c1C(=O)N1CC[C@@H](NC(=O)c2ccccn2)[C@H](O)C1`, 11.08%. On the same count and under the same terms, the same measure for `COCC1CC2(CCN(Cc3nccn3C)CC2)CN1c1ncccn1.O=C(O)C(F)(F)F` (centres undefined): 11.88%.

For the compound `CC(=O)c1c(C)nn(CC(=O)N2CCCC2c2ccc(C(N)=O)s2)c1C` (centres undefined), the “Percent Effect” value (30.3 µM, […]) came out at 42.8%. Still for that read-out and setting: as for `Cc1n[nH]c2ncc(CNC3CCCN(c4ncccn4)C3)cc12.Cl` (centres undefined), the figure is 15.17%; as for `Cc1cnc(N2CCn3c(CN4CCOCC4)nnc3C2)nc1.O=C(O)C(F)(F)F`, 30.81%. Same read-out and setting: as for `COC(=O)CNC(=O)Cn1ccc2ccc(F)cc21`, the figure is 14.64%; as for `CC(NC1CCN(CC(=O)N(C)C)CC1)c1cnn(C(C)C)c1` (centres undefined), -44.29%.

Turning to `Cc1nc(-c2c(C)noc2C)cc(C2CCN(CC(=O)N(C)C)CC2)n1`, the “Percent Effect” value (30.3 µM, […]) came to 31.09%. With `Cc1cc(Cl)cc(C)c1CNC1CCN(CC(=O)N(C)C)CC1`, the “Percent Effect” value (30.3 µM, […]) worked out at 66.45%.

`CC(C)Oc1cc(N2CCC(C(N)=O)CC2)nc(N)n1`: the “Percent Effect” value (30.3 µM, […]) stood at 14.18%. With `COc1ccc(C2CCCN2C(=O)c2cc3c([nH]c2=O)CCC3)cc1` (centres undefined), under “30 µM, 30.03 µM”, the “Percent Effect” value is listed as 22.34%. For `O=C1CC2(CCSC2)C(=O)N1Cc1coc(-c2ccccc2)n1` (centres undefined), where the note is “30.3 µM, […]”, the “Percent Effect” value amounted to 4.889%. Consider `CNC(=O)N1CCCCC1CCNS(C)(=O)=O` (centres undefined), for which the “Percent Effect” value (30.3 µM, […]) turned out to be 6.391%. As to `Cc1nn(C)c(N(C)C)c1CNCc1ccccc1Cn1cncn1`, for the setting “30 µM, 30.03 µM”, the “Percent Effect” value came out at 20.9%. In the case of `Cc1cc(F)c(C(C(=O)O)N2CCN(Cc3ccccn3)CC2)cc1Cl` (centres undefined), the “Percent Effect” value (30.3 µM, […]) is given as 5.04%. Same read-out and setting: as for `Cc1ccc(C(C(=O)O)N2CCCN(Cc3ccccn3)CC2)c(F)c1` (centres undefined), the figure is 23.66%.

For `O=C(O)C(c1ccc(Cl)c(F)c1)N1CCN(Cc2ccccn2)CC1` (centres undefined), the “Percent Effect” value (30.3 µM, […]) came out at 61.2%.

For the compound `COCCC(=O)N1CCCC1c1nccc(C)n1` (centres undefined), the “Percent Effect” value (30.3 µM, […]) is recorded as 11.84%.

For `Cl.Fc1ccc(F)c(CN2CCC(c3cc4ncccc4cn3)CC2)c1`, under “30.3 µM, […]”, the “Percent Effect” value amounted to 33.05%. As to `Fc1cc(F)cc(CN2CCC(c3cc4ncccc4cn3)CC2)c1`, for the setting “30.3 µM, […]”, the “Percent Effect” value is 29.54%. The same measure, in the same setting: as for `Cl.Fc1cccc(CN2CCC(c3cc4ncccc4cn3)CC2)c1F`, the figure is 51.12%; as for `Cn1nnnc1SCC(=O)N1CCN(C(=O)C2CC2c2cccs2)CC1` (centres undefined), -0.756%. On the same count and under the same terms, the same measure for `Cc1cnn(CCNCC(O)c2ccc3c(c2)OCCO3)c1` (centres undefined): -28.04%.
